This passage reports Potency, max activation and outcome results from PubChem BioAssay (Tox21).

Values joined by “and” are separate entries in the source; they are usually repeats but may differ in a detail not shown here. Equal values may be shown once. Records with an inconclusive call do not appear. Some compounds were tested as several samples or in several runs, with calls that do not always agree. Active and inactive are the calls of the source. Unless noted, calls follow the shape of the dose curve; as a rule, active = well fitted curve in the direction sought with a large enough effect in the repeat runs; inconclusive = weak or mixed curves; inactive = no such curve, though single readings can be large; an effect the other way counts as inactive or inconclusive.

The nature of assay [1]: Caspase-3/7 induction in CHO-K1 cells by small molecules, qHTS assay (AID 1346980). Also: nearly all actives have a fitted effect of over 15% in size. Also: potency is read from the fitted curve at half-maximal effect. An outline of the steps: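 Wild-type cells were seeded at 1,500 per well and settled 5 hr at 37 C, 5% CO2, then exposed to DMSO-dissolved compounds for 17 hr. Caspase-Glo 3/7 reagent was added, and luminescence was read after 30min at room temperature.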
Assay [2] concerns the target Nuclear receptor subfamily 1 group I member 2 (Homo sapiens) (UniProt O75469). Put plainly: Human pregnane X receptor (PXR) small molecule agonists, qHTS assay (AID 1346982). Also: nearly all actives have a fitted effect of over 35% in size. Also: potency is read from the fitted curve at half-maximal effect. An outline of the steps: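 Agonist mode qHTS: PXR-Luc HepG2 cells plated 5 hr before DMSO-dissolved compounds were pinned in, cultured 24 hr at 37 C, 5% CO2; ONE-Glo luminescence readout.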
On the technique in general: qHTS replaces the single test concentration by a dilution series.

Assay [3] addresses Nuclear receptor subfamily 1 group I member 2 (Rattus norvegicus) (UniProt Q9R1A7). In words: Rat pregnane X receptor (rPXR) activation by small molecules, qHTS assay (AID 1346983). Also: nearly all actives have a fitted effect of over 20% in size. As to conditions: rPXR luciferase reporter cells, One-Glo luminescence, 24 h; stronger effect = higher value. An outline of the steps:
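Cell-based rPXR luciferase reporter assay, 2,000 cells per well, rested 5hr at 37 C before compound addition in DMSO, then 24 hr at 37 C. One-Glo reagent was added and luminescence read after 30 min at room temperature.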

Assay [4] deals with Nuclear receptor subfamily 1 group I member 2 (Homo sapiens) (UniProt O75469). In words: CYP3A4 induction through human pregnane X receptor (PXR) by small molecules, qHTS assay (AID 1346984). Also: nearly all actives have a fitted effect of over 40% in size. An outline of the steps:
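Steps: seed DPX-2 cells, 5 hr at 37C; pin-transfer compounds; 24 hr at 37C; add Luciferin-IPA (3uM final), 3 hr at 37C; add One-Glo, 30 min RT; read luminescence.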

Assay [5] shares this target. Put plainly: Human pregnane X receptor (PXR) activation by small molecules, qHTS assay (AID 1346985). Also: nearly all actives have a fitted effect of over 40% in size. Also: potency is read from the fitted curve at half-maximal effect. An outline of the steps: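 DPX-2 cells (HepG2 co-transfected with a PXR response element and a CYP3A4-promoter luciferase construct) were seeded at 2,000 per well, rested 5 hr at 37C, then exposed to DMSO-dissolved compounds for 24 hr. Activation was read as luciferase luminescence.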

Assay [6] deals with Acetylcholinesterase (Homo sapiens) (UniProt P22303). Put plainly: Acetylcholinesterase (AChE) small molecule antagonists: colormetric cell-based qHTS assay (AID 1347395; calls by dose curve; also: nearly all actives have a fitted effect of over 30% in size; also: potency is read from the fitted curve at half-maximal effect). An outline of the steps:
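SH-SY5Y cells; cpd 30 min 37 C; + DTNB/acetylthiocholine, 90 min 37 C; colorimetric thiocholine read; qHTS.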

Assay [7] has the same target. Put plainly: Acetylcholinesterase (AChE) small molecule antagonists: enzyme-based qHTS assay (AID 1347397; calls by dose curve; also: nearly all actives have a fitted effect of over 55% in size; also: potency is read from the fitted curve at half-maximal effect). As to conditions: Potency: AChE enzyme activity inhibition. An outline of the steps:
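Human recombinant acetylcholinesterase; substrate acetylthiocholine; thiocholine quantified with DTNB (colorimetric). Compound preincubation 30 min RT; reaction 10 min RT.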

For assay [8] the target is unchanged. In words: Acetylcholinesterase (AChE) small molecule antagonists: enzyme-based qHTS assay with human liver microsomes (AID 1347399; calls by dose curve; also: nearly all actives have a fitted effect of over 60% in size; also: potency is read from the fitted curve at half-maximal effect). As to conditions: Potency: qHTS inhibition. An outline of the steps: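 Recombinant human AChE (50 mU/mL in the enzyme mix) and human liver microsomes (0.25 mg/mL final) were preincubated with compound and NADPH (0.25 mg/mL final) for 30 min at 37 C. Acetylthiocholine/DTNB was then added; thiocholine was read colorimetrically after 10 min at room temperature.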

Assay [9] deals with Cytochrome P450 2D6 (Homo sapiens) (UniProt P10635). In words: Cytochrome P450 Family 2 Subfamily D Member 6 (CYP2D6) small molecule antagonists: luciferase reporter qHTS assay (AID 1671196). Also: nearly all actives have a fitted effect of over 50% in size. Also: potency is read from the fitted curve at half-maximal effect. An outline of the steps: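 P450-Glo format: CYP2D6 converts a proluciferin substrate to luciferin in an NADPH-driven reaction lasting 1 h at room temperature. Light output, proportional to CYP2D6 activity, reflects interference by test chemicals.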
A general note: In a reporter assay the amount or activity of a reporter protein is the signal.
% is scaled to controls: 0 for no effect and ±100 for the full control effect.

Nuclear receptor subfamily 1 group I member 2 (Homo sapiens), sequence (O75469 whole entry, looked up): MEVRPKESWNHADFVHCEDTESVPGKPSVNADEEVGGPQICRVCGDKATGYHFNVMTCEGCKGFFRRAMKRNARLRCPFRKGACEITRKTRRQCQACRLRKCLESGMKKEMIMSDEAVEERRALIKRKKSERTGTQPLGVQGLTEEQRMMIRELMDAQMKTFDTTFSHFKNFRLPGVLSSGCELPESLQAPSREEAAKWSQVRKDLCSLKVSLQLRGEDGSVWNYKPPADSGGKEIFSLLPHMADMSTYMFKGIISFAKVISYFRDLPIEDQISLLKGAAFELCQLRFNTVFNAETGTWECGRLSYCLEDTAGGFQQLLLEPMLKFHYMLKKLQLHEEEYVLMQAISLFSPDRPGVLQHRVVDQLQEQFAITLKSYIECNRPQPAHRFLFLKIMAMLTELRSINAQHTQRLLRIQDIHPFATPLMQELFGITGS
Nuclear receptor subfamily 1 group I member 2 (Rattus norvegicus), sequence (Q9R1A7 whole entry, looked up): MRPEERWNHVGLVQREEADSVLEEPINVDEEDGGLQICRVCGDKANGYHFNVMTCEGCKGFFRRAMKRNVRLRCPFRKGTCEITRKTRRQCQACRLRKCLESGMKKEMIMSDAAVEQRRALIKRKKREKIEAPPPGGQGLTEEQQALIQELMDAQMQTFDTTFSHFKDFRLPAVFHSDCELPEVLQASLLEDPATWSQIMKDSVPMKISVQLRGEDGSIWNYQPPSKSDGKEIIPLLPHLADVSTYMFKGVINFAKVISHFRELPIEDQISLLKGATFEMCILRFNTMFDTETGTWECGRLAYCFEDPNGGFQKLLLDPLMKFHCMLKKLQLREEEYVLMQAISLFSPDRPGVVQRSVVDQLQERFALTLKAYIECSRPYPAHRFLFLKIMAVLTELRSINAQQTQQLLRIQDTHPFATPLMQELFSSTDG
Cytochrome P450 2D6 (Homo sapiens), sequence (P10635 whole entry, looked up): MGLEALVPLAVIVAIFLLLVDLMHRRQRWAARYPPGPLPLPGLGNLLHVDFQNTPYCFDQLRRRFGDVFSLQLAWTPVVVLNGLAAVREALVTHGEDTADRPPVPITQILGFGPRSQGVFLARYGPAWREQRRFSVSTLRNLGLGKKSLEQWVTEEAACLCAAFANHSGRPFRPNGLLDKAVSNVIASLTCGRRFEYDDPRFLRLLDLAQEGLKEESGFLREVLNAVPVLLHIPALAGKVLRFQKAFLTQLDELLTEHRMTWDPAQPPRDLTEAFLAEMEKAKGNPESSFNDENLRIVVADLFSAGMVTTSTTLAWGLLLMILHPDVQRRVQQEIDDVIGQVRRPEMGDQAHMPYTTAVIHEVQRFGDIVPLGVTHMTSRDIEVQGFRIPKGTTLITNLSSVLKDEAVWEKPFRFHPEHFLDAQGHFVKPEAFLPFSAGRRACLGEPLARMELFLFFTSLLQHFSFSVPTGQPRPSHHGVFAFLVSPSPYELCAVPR
Acetylcholinesterase (Homo sapiens), sequence (P22303 whole entry, looked up): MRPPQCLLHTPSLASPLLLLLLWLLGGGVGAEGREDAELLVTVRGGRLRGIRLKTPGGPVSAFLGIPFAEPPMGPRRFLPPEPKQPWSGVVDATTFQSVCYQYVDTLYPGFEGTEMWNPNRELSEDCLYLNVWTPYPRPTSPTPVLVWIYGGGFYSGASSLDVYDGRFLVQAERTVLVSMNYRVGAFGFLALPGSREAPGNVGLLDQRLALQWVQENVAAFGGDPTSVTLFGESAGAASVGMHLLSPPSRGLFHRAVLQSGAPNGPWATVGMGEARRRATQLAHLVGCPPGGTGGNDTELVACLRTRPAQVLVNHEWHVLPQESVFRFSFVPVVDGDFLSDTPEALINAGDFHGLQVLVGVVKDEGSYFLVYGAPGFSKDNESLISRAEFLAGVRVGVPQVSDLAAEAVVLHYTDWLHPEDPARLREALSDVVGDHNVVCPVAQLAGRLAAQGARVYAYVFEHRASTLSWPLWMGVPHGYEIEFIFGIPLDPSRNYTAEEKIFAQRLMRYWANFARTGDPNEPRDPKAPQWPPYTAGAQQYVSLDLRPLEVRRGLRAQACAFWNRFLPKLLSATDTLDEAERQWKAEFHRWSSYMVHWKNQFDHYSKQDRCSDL

In the case of `O=c1[nH]c(=O)n(Cl)c(=O)n1Cl`, the Potency result in assay [1], in [2], in assay [5], in assay [6], in assay [7] and in assay [8] was “inactive” each time. In assay [9], the Potency result is “inactive”. For the same compound, the max activation in [3] was 0.0078% (inactive). Besides, in assay [4], the compound was called inactive.

As for `C=CCOC(Cn1ccnc1)c1ccc(Cl)cc1Cl` (stereo unspecified), the Potency entry in [1], in assay [6], in [7] and in assay [8] was “inactive” throughout. In addition, the Potency in assay [2] is 48.7 µM (active) and 15.4 µM (active) and 11.9 µM (active). In assay [4], the compound was classed as inactive.

Take `CC(=O)[O][Hg][c]1ccccc1`: the Potency entry in assay [1], in [2], in assay [6], in assay [7] and in assay [8] was “inactive” throughout. Also, the max activation in [3] is -23.3% (inactive). Besides, in assay [4], the call was inactive. Further, the Potency in [5] is 10 µM (active); in [9] it was 353 nM (active) and 564 nM (active) and 1.74 µM (active).

Regarding `CCCCCCCCCCCCCCCCn1cc[n+](C)c1`, the Potency result in [1], in [6] and in [8] was “inactive” each time. Further, the Potency in [2] is 7.86 µM (active) and inactive and 6.13 µM (active).

Consider `Oc1ccccc1-c1ccccc1`, for which the Potency entry in assay [1], in assay [5], in [6], in assay [7] and in assay [8] was “inactive” in each case. The Potency entry was “inactive and 31.4 µM (active)” in assay [2]; 39.9 µM (active) in assay [9]. The max activation in assay [3] was -1.27% (inactive). Besides, the outcome in [4] was inactive.

For the compound `CCCC[n+]1cccc(C)c1`, the Potency entry in [1], in assay [2] and in assay [9] was “inactive” throughout.

Consider `CCCC[n+]1ccccc1`, for which the Potency result in assay [1], in assay [2] and in assay [9] was “inactive” throughout.

As for `O=C(O)CCl`, the Potency result in assay [1], in assay [2], in assay [6], in [7], in assay [8] and in assay [9] was “inactive” each time.

For `CCCC[n+]1ccccc1C`, the Potency entry in assay [1], in assay [2] and in assay [9] was “inactive” throughout.

In the case of `CCCC[n+]1ccc(C)cc1`, the Potency result in assay [1] is “inactive”. The Potency entry in assay [2] was “inactive and 5.45 µM (active)”; in assay [9] it was “inactive and 449 nM (active)”.

In the case of `Cc1cc(Cl)ccc1OCC(=O)O`, the Potency result in [1], in [2], in assay [6], in assay [7], in [8] and in [9] was “inactive” in each case.

With `Nc1ccccc1`, the Potency entry in [1] and in assay [2] was “inactive” each time. Also, in [9], the Potency entry is “inactive and 64.5 µM (active)”.

For the compound `CCCC[N+]1(C)CCCCC1`, the Potency entry in assay [1], in assay [2], in [6], in assay [7], in [8] and in assay [9] was “inactive” in each case.

In the case of `CCCCCCCCCCn1cc[n+](C)c1`, the Potency entry in [1] and in [8] was “inactive” in each case. Also, in [6], the Potency is 39.8 µM (active) [middle of 6 runs].

Regarding `O=C(O)CC(O)(CC(=O)O)C(=O)O`, the Potency result in assay [1] and in assay [9] was “inactive” in each case.

Regarding `CCCCCCCCCCCCCC[P+](CCCCCC)(CCCCCC)CCCCCC`, the Potency result in assay [1] was “inactive and 13.8 µM (active)”; in [2], 2.74 µM (active) and 3.89 µM (active) and 3.43 µM (active); in assay [6] it was 71.3 µM (active) and 80.3 µM (active) and inactive; in [7] it was 20.1 µM (active) and 25.4 µM (active) and inactive; in assay [9] it was 201 nM (active) and 101 nM (active) and 224 nM (active). Besides, the Potency entry in assay [8] is “inactive”.

Take `COc1ccccc1N`: the Potency entry in assay [1] and in [2] was “inactive” in each case. Further, in assay [9], the Potency is 17.8 µM (active) and 35.7 µM (active) and 12.6 µM (active).

Consider `O=P1(N(CCCl)CCCl)NCCCO1` (stereo unspecified), for which the Potency result in [1], in assay [2], in [6], in assay [7], in assay [8] and in assay [9] was “inactive” in each case.

For the compound `C1CCC(NC2CCCCC2)CC1`, the Potency result in assay [1], in [2], in assay [5], in assay [6], in [7] and in assay [8] was “inactive” throughout. Besides, in [3], the max activation is -0.555% (inactive). Besides, the call in [4] was inactive. Besides, in assay [9], the Potency is 1.47 µM (active) and 252 nM (active) and 246 nM (active).

Turning to `CCC(=O)C(CC(C)N(C)C)(c1ccccc1)c1ccccc1` (stereo unspecified), the Potency entry in [1], in assay [6], in assay [7] and in assay [8] was “inactive” throughout. Also, the Potency in assay [2] is 8.67 µM (active) and 60.7 µM (active); in assay [9], 2.01 µM (active) and 996 nM (active) and 1.53 µM (active).

In the case of `Nc1ccc(-c2ccc(N)c(Cl)c2)cc1Cl`, the Potency entry in [1], in assay [6], in assay [7], in assay [8] and in [9] was “inactive” each time. For the same compound, the Potency in assay [2] was 30.8 µM (active) and 9.69 µM (active).

Consider `CC(Cl)(Cl)C(=O)O`, for which the Potency result in assay [1], in assay [6], in [7], in [8] and in assay [9] was “inactive” each time. Moreover, in assay [2], the Potency result was “inactive and 61.3 µM (active)”.

As for `Nc1ccc(Cl)cc1`, the Potency entry in assay [1], in assay [6], in assay [7] and in [8] was “inactive” throughout. Also, the Potency entry is “inactive and 62.2 µM (active)” in assay [2]; 20 µM (active) and 31.7 µM (active) and 60.8 µM (active) in assay [9].

For `CCCn1cc[n+](C)c1`, the Potency result in assay [1], in assay [2], in assay [6], in assay [7] and in assay [8] was “inactive” each time. Also, the Potency in [9] was 80.4 µM (active) and inactive.

Regarding `CCC[N+]1(C)CCCCC1`, the Potency result in [1], in assay [2], in assay [6], in assay [7], in assay [8] and in assay [9] was “inactive” throughout.

With `Cc1cc(Cl)ccc1N`, the Potency result in assay [1] and in assay [2] was “inactive” each time. Also, the Potency in assay [9] was 23 µM (active) and inactive and 22.4 µM (active).

Regarding `CCCCCCCCn1cc[n+](C)c1`, the Potency entry in assay [1] was “inactive”. Besides, the Potency is 13.6 µM (active) and 21.7 µM (active) and 17.4 µM (active) in assay [2]; 5.68 µM (active) [middle of 4 runs] in assay [9].

On to `CCNc1nc(Cl)nc(NCC)n1`, for which the Potency entry in assay [1], in [2], in [5], in [7], in [8] and in assay [9] was “inactive” in each case. Besides, the max activation in assay [3] is -2% (inactive). Moreover, the compound was called inactive in [4]. Further, the Potency in [6] was 31.9 µM (active) and inactive.

Take `CC[N+]1(C)CCCC1`: the Potency result in [1], in [2], in assay [7] and in assay [8] was “inactive” throughout. Moreover, the Potency result is “inactive and 22.4 µM (active)” in [6]; 6.3 nM (active) and inactive in assay [9].

As for `CN(C)[C@@H]1C(=O)C(C(N)=O)=C(O)[C@@]2(O)C(=O)C3=C(O)c4c(O)cccc4[C@@](C)(O)[C@H]3[C@H](O)[C@@H]12`, the Potency result in assay [1], in [2], in [5] and in assay [9] was “inactive” throughout. Besides, in [3], the max activation was -4.55% (inactive) and -1.55% (inactive). For the same compound, in [4], the result was inactive.

Consider `CC[n+]1ccccc1`, for which the Potency entry in assay [1], in assay [6], in assay [7], in assay [8] and in assay [9] was “inactive” each time. Besides, the Potency entry in assay [2] is “inactive and 1.21 µM (active)”.

On to `O=C(O)C(Cl)(Cl)Cl`, for which the Potency result in assay [1], in assay [2], in assay [5], in [6], in assay [7] and in [8] was “inactive” in each case. Also, the Potency entry in [9] is “inactive”. Also, the max activation in assay [3] was -1.14% (inactive). Also, the outcome in assay [4] was inactive.

As for `CCOP(=S)(OCC)Oc1ccc2c(C)c(Cl)c(=O)oc2c1`, the Potency entry in assay [1] was “inactive”. Moreover, the Potency in [2] is 27.6 µM (active) and 19.3 µM (active) and 23.7 µM (active); in assay [5] it was 14.1 µM (active); in [6], 22.7 µM (active) and 12.6 µM (active) and inactive; in assay [7], 40.4 µM (active) and 71 µM (active) and inactive; in assay [8], 1.8 µM (active) and 633 nM (active) and inactive; in [9], 5.08 µM (active) and 15.9 µM (active). In addition, the max activation in assay [3] is 9.05% (inactive). In addition, the outcome in assay [4] was inactive.
